Measured values published in PubChem BioAssay AID1159580 (chemical genetic matrix, 2015).
Values joined by “and” are separate entries in the source; they are usually repeats but may differ in a detail not shown here. Identical values can stand only once. The campaign covered roughly 5,500 compounds. About 2,000 (36%) were called active. Not shown: some 18% with an inconclusive outcome. Rule as the data show it: active = normalized growth mostly below about 0.91 (no sharp cut-off); inconclusive = no clear call, values can overlap the other calls; inactive = mostly above about 0.92. The list shows a part of the results.

Assay: chemical genetic growth profiling, strain panel (AID 1159580);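 also: tested at 20 µM; growth read once vehicle control cultures reached saturation at 30 °C; 1 = growth at the plate median or of vehicle wells; lower values mean less growth of the strain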
Details: S. cerevisiae deletion strains, growth OD

Measured: normalized growth

CC[N+](C)(C)c1cccc(O)c1
inactive: locus YAL013W, strain DEP1, active compounds read low 0.992 and 1.06 | locus YAL021C, strain ccr4, active compounds read low 1.02 | locus YAL026C, strain drs2, active compounds read low 0.993 | locus YAL030W, strain snc1, active compounds read low 1.01 | locus YAL040C, strain CLN3, active compounds read low 0.997 | locus YBL061C, strain skt5, active compounds read low 1 | locus YBR009C, strain hhf1, active compounds read low 0.964 | locus YBR021W, strain FUR4, active compounds read low 0.996 | locus YBR023C, strain chs3, active compounds read low 1.02 | locus YBR171W, strain sec66, active compounds read low 1 | locus YBR229C, strain ROT2, active compounds read low 0.983 | locus YBR231C, strain swc5, active compounds read low 1.03 | locus YBR279W, strain paf1, active compounds read low 1.01 | locus YCL011C, strain gbp2, active compounds read low 1.02 | locus YCL016C, strain dcc1, active compounds read low 1.02 | locus YCL029C, strain bik1, active compounds read low 0.966 | locus YCL061C, strain MRC1 (second series), active compounds read low 1 | locus YCL061C, strain MRC1, active compounds read low 1.02 | locus YCL069W, strain vba3, active compounds read low 1.01 | locus YCR088W, strain abp1, active compounds read low 1.01 | locus YDL005C, strain med2, active compounds read low 1.02 | locus YDL035C, strain GPR1, active compounds read low 1.01 | locus YDL040C, strain nat1, active compounds read low 1.01 | locus YDL074C, strain BRE1, active compounds read low 0.984 | locus YDL101C, strain DUN1, active compounds read low 0.979 | locus YDL134C, strain PPH21, active compounds read low 0.984 | locus YDL185W, strain tfp1, active compounds read low 0.972 | locus YDL192W, strain arf1, active compounds read low 0.992 | locus YDR001C, strain nth1, active compounds read low 1 | locus YDR069C, strain doa4, active compounds read low 1.02 | locus YDR101C, strain arx1, active compounds read low 0.966 | locus YDR137W, strain rgp1, active compounds read low 1.04 | locus YDR150W, strain NUM1, active compounds read low 0.996 and 1 | locus YDR159W, strain sac3, active compounds read low 0.993 | locus YDR162C, strain NBP2, active compounds read low 0.999 | locus YDR195W, strain ref2 1.01 | locus YDR297W, strain sur2, active compounds read low 1.01 | locus YDR318W, strain mcm21, active compounds read low 0.971 | locus YDR334W, strain swr1, active compounds read low 1.01 | locus YDR335W, strain msn5, active compounds read low 1.01 | locus YDR363W, strain ESC2, active compounds read low 1.01 | locus YDR388W, active compounds read low 0.978 | locus YDR392W, strain spt3, active compounds read low 0.92 | locus YDR502C, strain sam2, active compounds read low 0.975 | locus YEL003W, strain gim4, active compounds read low 0.995 | locus YEL037C, strain rad23, active compounds read low 0.999 | locus YEL061C, strain CIN8 (second series), active compounds read low 1.01 | locus YEL061C, strain CIN8, active compounds read low 0.994 | locus YER002W, strain NOP16, active compounds read low 0.998 | locus YER015W, strain faa2, active compounds read low 0.999 | locus YER016W, strain bim1, active compounds read low 1.01 | locus YER110C, active compounds read low 0.97 | locus YER111C, strain swi4, active compounds read low 0.998 | locus YER155C, strain BEM2 (second series), active compounds read low 1.02 | locus YER155C, strain BEM2, active compounds read low 0.949 | locus YER167W, strain BCK2, active compounds read low 0.995 | locus YFR010W, strain ubp6, active compounds read low 1 | locus YGL078C, strain dbp3, active compounds read low 0.982 | locus YGL086W, strain mad1, active compounds read low 1 | locus YGL167C, strain pmr1, active compounds read low 1.01 | locus YGL173C, strain kem1, active compounds read low 1.02 | locus YGL227W, strain vid30, active compounds read low 1.02 | locus YGL240W, strain doc1, active compounds read low 1.03 | locus YGL248W, strain PDE1, active compounds read low 0.997 | locus YGL253W, strain hxk2, active compounds read low 1.02 | locus YGR078C, strain PAC10, active compounds read low 0.995 and 0.986 | locus YGR135W, strain pre9, active compounds read low 0.973 | locus YGR229C, strain SMI1, active compounds read low 1.01 | locus YGR252W, strain gcn5, active compounds read low 1.06 | locus YHR013C, strain ard1, active compounds read low 1.06 | locus YHR027C, strain rpn1, active compounds read low 1.01 | locus YHR030C, strain SLT2, active compounds read low 0.988 and 1.01 | locus YHR079C, strain IRE1 (second series), active compounds read low 0.982 | locus YHR079C, strain IRE1, active compounds read low 0.99 | locus YHR094C, strain hxt1, active compounds read low 0.976 | locus YHR129C, strain ARP1, active compounds read low 0.987 | locus YHR142W, strain chs7, active compounds read low 1 | locus YHR200W, strain rpn10, active compounds read low 0.968 | locus YIL066C, strain RNR3, active compounds read low 0.985 | locus YIL073C, strain SPO22, active compounds read low 0.982 | locus YIL125W, strain kgd1, active compounds read low 0.997 | locus YIR030C, strain dcg1, active compounds read low 0.974 | locus YJL092W, strain hpr5, active compounds read low 1.01 | locus YJL095W, strain BCK1 (second series), active compounds read low 1.01 | locus YJL095W, strain BCK1, active compounds read low 0.973 and 1.02 | locus YJL115W, strain asf1, active compounds read low 1.01 | locus YJL129C, strain trk1, active compounds read low 1.02 | locus YJL134W, strain LCB3, active compounds read low 0.991 | locus YJL154C, strain vps35, active compounds read low 1 | locus YJL164C, strain tpk1, active compounds read low 0.996 | locus YJL166W, strain qcr8, active compounds read low 1.04 | locus YJL168C, strain set2, active compounds read low 0.979 | locus YJL187C, strain SWE1 (second series), active compounds read low 0.977 | locus YJL187C, strain SWE1, active compounds read low 1.01 | locus YJR043C, strain POL32, active compounds read low 0.984 | locus YJR066W, strain TOR1, active compounds read low 0.931
